These sequences were tested against PUM1 PUF domain R4-WAS (Homo sapiens, UniProt Q14671 828-1176, N971W;H972A;Q975S) (assay: yeast three-hybrid, YBZ-1, SC-Leu-His + 0.5 mM 3-AT, 4 days). Conditions: tags: N-Gal4 AD-HA kept; label: inside an RPR1-promoter hybrid RNA with tandem MS2 sites; ssRNA.
Sequence of PUM1 PUF domain R4-WAS (Q14671 828-1176 N971W/H972A/Q975S): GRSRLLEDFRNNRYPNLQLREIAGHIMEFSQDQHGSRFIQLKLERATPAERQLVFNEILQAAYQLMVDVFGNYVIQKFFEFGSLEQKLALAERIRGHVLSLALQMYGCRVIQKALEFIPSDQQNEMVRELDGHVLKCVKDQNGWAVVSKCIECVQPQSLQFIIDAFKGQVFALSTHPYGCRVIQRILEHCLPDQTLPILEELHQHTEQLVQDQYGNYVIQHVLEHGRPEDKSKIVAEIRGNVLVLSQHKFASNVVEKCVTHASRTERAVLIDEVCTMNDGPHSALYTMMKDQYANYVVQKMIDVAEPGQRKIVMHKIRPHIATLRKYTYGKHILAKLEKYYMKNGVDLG
Outline: (§1)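 Repeat regions from input (SC-Leu) and selection (SC-Leu-His + 0.5 mM 3-AT) plates were PCR-amplified and Illumina-sequenced after four days of growth. The cells were strain YBZ-1 with a LexA–MS2 coat fusion and a HIS3 reporter, co-expressing Pumilio-1 PUF domain libraries and matching RNA elements from a centromeric plasmid. The interaction score is the log change in variant frequency from input to selection, taken in log2 with a pseudocount of 1 for absent variants.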
With “GGCUAGAACUAGUGGAUCCCCCGGCGCCCGGCGGCUCGAGCCCGGGUAAGUGUAAAUAGUCUGCAUGCCGCCGGGCGCCAUGCCUGCAGGUCGACUCUAGAAAACAUG” the binding signal was 2.5 log2 enrichment (interaction score). With “GGCUAGAACUAGUGGAUCCCCCGGCGCCCGGCGGCUCGAGCCCGGGUAAGUGUAUAUAGUCUGCAUGCCGCCGGGCGCCAUGCCUGCAGGUCGACUCUAGAAAACAUG” the binding signal was 4.67 log2 enrichment (interaction score). With “GGCUAGAACUAGUGGAUCCCCCGGCGCCCGGCGGCUCGAGCCCGGGUAAGUGUACAUAGUCUGCAUGCCGCCGGGCGCCAUGCCUGCAGGUCGACUCUAGAAAACAUG” the binding signal was 3.76 log2 enrichment (interaction score).

Each sequence was assayed against PUM1 PUF domain R5-LHA (Homo sapiens, UniProt Q14671 828-1176, C1007L;R1008H;Q1011A) in the same assay as above. Conditions: tags: N-Gal4 AD-HA kept; label: inside an RPR1-promoter hybrid RNA with tandem MS2 sites; ssRNA.
Sequence of PUM1 PUF domain R5-LHA (Q14671 828-1176 C1007L/R1008H/Q1011A): as the sequence (Q14671 828-1176 N971W/H972A/Q975S) above, with W144N, A145H, S148Q, C180L, R181H, Q184A counted along it
Outline: as §1
“GGCUAGAACUAGUGGAUCCCCCGGCGCCCGGCGGCUCGAGCCCGGGUAAGUGUAAAUAGUCUGCAUGCCGCCGGGCGCCAUGCCUGCAGGUCGACUCUAGAAAACAUG” was tested, and the binding signal was 2.04 log2 enrichment (interaction score). “GGCUAGAACUAGUGGAUCCCCCGGCGCCCGGCGGCUCGAGCCCGGGUAAGUGUUAAUAGUCUGCAUGCCGCCGGGCGCCAUGCCUGCAGGUCGACUCUAGAAAACAUG” was tested, and the binding signal was 4.62 log2 enrichment (interaction score). For “GGCUAGAACUAGUGGAUCCCCCGGCGCCCGGCGGCUCGAGCCCGGGUAAGUGUCAAUAGUCUGCAUGCCGCCGGGCGCCAUGCCUGCAGGUCGACUCUAGAAAACAUG”, the binding signal was 3 log2 enrichment (interaction score).

The sequences below were run against PUM1 PUF domain R5-RRR (Homo sapiens, UniProt Q14671 828-1176, C1007R;Q1011R) in the same assay as above. Conditions: tags: N-Gal4 AD-HA kept; label: inside an RPR1-promoter hybrid RNA with tandem MS2 sites; ssRNA.
Sequence of PUM1 PUF domain R5-RRR (Q14671 828-1176 C1007R/Q1011R): as the sequence (Q14671 828-1176 N971W/H972A/Q975S) above, with W144N, A145H, S148Q, C180R, Q184R counted along it
Outline: as §1
In the case of “GGCUAGAACUAGUGGAUCCCCCGGCGCCCGGCGGCUCGAGCCCGGGUAAGUGUAAAUAGUCUGCAUGCCGCCGGGCGCCAUGCCUGCAGGUCGACUCUAGAAAACAUG”, the binding signal is reported as 2.32 log2 enrichment (interaction score). In the case of “GGCUAGAACUAGUGGAUCCCCCGGCGCCCGGCGGCUCGAGCCCGGGUAAGUGUUAAUAGUCUGCAUGCCGCCGGGCGCCAUGCCUGCAGGUCGACUCUAGAAAACAUG”, the binding signal is reported as 4.33 log2 enrichment (interaction score). With “GGCUAGAACUAGUGGAUCCCCCGGCGCCCGGCGGCUCGAGCCCGGGUAAGUGUCAAUAGUCUGCAUGCCGCCGGGCGCCAUGCCUGCAGGUCGACUCUAGAAAACAUG” the binding signal was 4.35 log2 enrichment (interaction score). With “GGCUAGAACUAGUGGAUCCCCCGGCGCCCGGCGGCUCGAGCCCGGGUAAGUGUGAAUAGUCUGCAUGCCGCCGGGCGCCAUGCCUGCAGGUCGACUCUAGAAAACAUG” the binding signal was 1.36 log2 enrichment (interaction score).

These sequences were tested against PUM1 PUF domain R8-KFF (Homo sapiens, UniProt Q14671 828-1176, N1122K;Y1123F;Q1126F) in the same assay as above. Conditions: tags: N-Gal4 AD-HA kept; label: inside an RPR1-promoter hybrid RNA with tandem MS2 sites; ssRNA.
Sequence of PUM1 PUF domain R8-KFF (Q14671 828-1176 N1122K/Y1123F/Q1126F): as the sequence (Q14671 828-1176 N971W/H972A/Q975S) above, with W144N, A145H, S148Q, N295K, Y296F, Q299F counted along it
Outline: as §1
“GGCUAGAACUAGUGGAUCCCCCGGCGCCCGGCGGCUCGAGCCCGGGUAAGUGUAAAUAGUCUGCAUGCCGCCGGGCGCCAUGCCUGCAGGUCGACUCUAGAAAACAUG” was tested, and the binding signal was 2.66 log2 enrichment (interaction score). In the case of “GGCUAGAACUAGUGGAUCCCCCGGCGCCCGGCGGCUCGAGCCCGGGUAAGCGUAAAUAGUCUGCAUGCCGCCGGGCGCCAUGCCUGCAGGUCGACUCUAGAAAACAUG”, the binding signal is reported as 2.98 log2 enrichment (interaction score). In the case of “GGCUAGAACUAGUGGAUCCCCCGGCGCCCGGCGGCUCGAGCCCGGGUAAGGGUAAAUAGUCUGCAUGCCGCCGGGCGCCAUGCCUGCAGGUCGACUCUAGAAAACAUG”, the binding signal is reported as 2.27 log2 enrichment (interaction score).

What follows are sequences tested against PUM1 PUF domain R1-YVR (Homo sapiens, UniProt Q14671 828-1176, S863Y;R864V;Q867R) in the same assay as above. Conditions: tags: N-Gal4 AD-HA kept; label: inside an RPR1-promoter hybrid RNA with tandem MS2 sites; ssRNA.
Sequence of PUM1 PUF domain R1-YVR (Q14671 828-1176 S863Y/R864V/Q867R): as the sequence (Q14671 828-1176 N971W/H972A/Q975S) above, with S36Y, R37V, Q40R, W144N, A145H, S148Q counted along it
Outline: as §1
“GGCUAGAACUAGUGGAUCCCCCGGCGCCCGGCGGCUCGAGCCCGGGUAAGUGUAAAUUGUCUGCAUGCCGCCGGGCGCCAUGCCUGCAGGUCGACUCUAGAAAACAUG” was tested, and the binding signal was 6.97 log2 enrichment (interaction score). With “GGCUAGAACUAGUGGAUCCCCCGGCGCCCGGCGGCUCGAGCCCGGGUAAGUGUAAAUGGUCUGCAUGCCGCCGGGCGCCAUGCCUGCAGGUCGACUCUAGAAAACAUG” the binding signal was 3.38 log2 enrichment (interaction score). With “GGCUAGAACUAGUGGAUCCCCCGGCGCCCGGCGGCUCGAGCCCGGGUAAGUGUAAAUCGUCUGCAUGCCGCCGGGCGCCAUGCCUGCAGGUCGACUCUAGAAAACAUG” the binding signal was 6.93 log2 enrichment (interaction score).

Source: article PMC8384837, “Expanding the binding specificity for RNA recognition by a PUF domain”
